Assay results: the supplement of paper PMC3545927
The other results are listed elsewhere or left out. No count for the full screen is at hand.

Molecular target: furin, P09958
Assay: furin cleavage Z-score vs untreated control; higher = more cleavage, active = 3.5 or more, inactive = 1 or less, 8 variable residues between constant flanks
In short: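 In 50 mM HEPES pH 7.5 with CaCl2 and NaCl, purified furin was incubated with bead-anchored 8-mer peptide–cDNA fusions at 1:10 enzyme:substrate in 0.01 ml. Incubation times were 7.5, 15 and 30 min. DNA set free by cleavage was adapter-tagged by PCR and sequenced, with read counts taken as abundance. Log counts relative to furin-free reactions, after lowess adjustment and median absolute deviation scaling, form the cleavage Z-score.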

Sequence of furin, P09958 (P09958 whole entry): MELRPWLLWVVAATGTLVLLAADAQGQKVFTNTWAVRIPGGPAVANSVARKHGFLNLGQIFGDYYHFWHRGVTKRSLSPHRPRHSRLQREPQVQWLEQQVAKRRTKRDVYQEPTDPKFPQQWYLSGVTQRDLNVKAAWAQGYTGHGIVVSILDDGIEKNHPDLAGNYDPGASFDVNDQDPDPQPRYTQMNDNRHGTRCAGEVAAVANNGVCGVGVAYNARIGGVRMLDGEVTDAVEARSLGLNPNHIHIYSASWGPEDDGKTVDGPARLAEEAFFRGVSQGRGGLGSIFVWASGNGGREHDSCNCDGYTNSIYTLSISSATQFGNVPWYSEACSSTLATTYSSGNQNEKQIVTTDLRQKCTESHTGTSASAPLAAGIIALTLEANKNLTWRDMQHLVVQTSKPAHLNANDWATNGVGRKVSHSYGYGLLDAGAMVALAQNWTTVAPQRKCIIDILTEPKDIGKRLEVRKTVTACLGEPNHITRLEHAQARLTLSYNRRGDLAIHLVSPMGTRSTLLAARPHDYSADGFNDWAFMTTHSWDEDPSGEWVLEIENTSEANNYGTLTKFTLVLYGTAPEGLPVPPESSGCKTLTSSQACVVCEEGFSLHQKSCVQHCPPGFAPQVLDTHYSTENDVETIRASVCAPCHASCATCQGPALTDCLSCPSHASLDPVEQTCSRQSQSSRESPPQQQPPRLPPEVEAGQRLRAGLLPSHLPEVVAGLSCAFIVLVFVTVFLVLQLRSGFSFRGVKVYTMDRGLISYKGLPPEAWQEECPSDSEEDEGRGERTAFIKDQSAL

Row | Sequence | furin cleavage Z-score (7.5 min) | furin cleavage Z-score (15 min) | furin cleavage Z-score (30 min)
1 | CAMWPLLLLLAGNASASA [HC557] | 0.169 (inactive) | 0.292 (inactive) | -0.0686 (inactive)
2 | CAQVLPCSFTAGNASASA [HC497] | 1.05 | -1.13 (inactive) | 0.347 (inactive)
3 | CAVVCCSMHYAGNASASA [HC2075] | -0.613 (inactive) | 1.54 | 1.45
4 | CASSTSGITGAGNASASA [HC1338] | -0.675 (inactive) | -0.0853 (inactive) | -0.923 (inactive)
5 | CAELVTSTWVAGNASASA [HC2165] | 1.19 | -1.53 (inactive) | 0.617 (inactive)
6 | CAQYWRDKRLAGNASASA [FS-1154] | 0.77 (inactive) | 0.402 (inactive) | 0.0823 (inactive)
7 | CALPPIIQRLAGNASASA [HC1600] | -1.17 (inactive) | -0.382 (inactive) | -0.2 (inactive)
8 | CAGSLRKKRLAGNASASA [FS-1528] | 8.24 (active) | 9.41 (active) | 8.69 (active)
9 | CALMHRKKRLAGNASASA [FS-351] | 8.68 (active) | 11 (active) | 9.08 (active)
10 | CATPARKKRLAGNASASA [FS-729] | 7.39 (active) | 8.85 (active) | 8.77 (active)
11 | CALSDRKKRLAGNASASA [FS-1137] | 4.97 (active) | 5.99 (active) | 4.87 (active)
12 | CASVVTSTWVAGNASASA [HC2157] | 1.21 | -0.109 (inactive) | 0.831 (inactive)
13 | CAGEPGDPDLAGNASASA [HC1357] | -1.27 (inactive) | -0.0644 (inactive) | 0.75 (inactive)
14 | CAWVPCHRPSAGNASASA [HC2308] | -0.717 (inactive) | 2.59 | 0.688 (inactive)
15 | CAEVPCHRESAGNASASA [HC2392] | 0.318 (inactive) | 1.09 | 0.395 (inactive)
16 | CADFSLDPTFAGNASASA [HC892] | 0.169 (inactive) | -0.616 (inactive) | -1.12 (inactive)

Row | Sequence | furin cleavage Z-score (7.5 min) | furin cleavage Z-score (15 min) | furin cleavage Z-score (30 min)
17 | CATTGEIPFYAGNASASA [HC845] | -1.32 (inactive) | -1.97 (inactive) | 0.0887 (inactive)
18 | CAVQEDAASLAGNASASA [HC1535] | -1.62 (inactive) | -0.428 (inactive) | -0.272 (inactive)
19 | CALCSALYVGAGNASASA [HC296] | -0.409 (inactive) | -0.564 (inactive) | 0.88 (inactive)
20 | CAMFECSQHLAGNASASA [HC1687] | -0.00522 (inactive) | -0.149 (inactive) | -0.982 (inactive)
21 | CAVVCWSMSYAGNASASA [HC87] | -0.794 (inactive) | -0.454 (inactive) | -0.791 (inactive)
22 | CARSQRSWRLAGNASASA [FS-1162] | -0.897 (inactive) | -0.415 (inactive) | -1.15 (inactive)
23 | CATPRRQKRLAGNASASA [FS-881] | 9.61 (active) | 11.3 (active) | 9.49 (active)
24 | CAGSRRPRRDAGNASASA [FS-789] | 13.1 (active) | 13 (active) | 10.2 (active)
25 | CARSPRPRGDAGNASASA [FS-3090] | 0.374 (inactive) | -0.595 (inactive) | 0.318 (inactive)
26 | CAPGPRPRRDAGNASASA [FS-472] | 14.1 (active) | 15 (active) | 10.8 (active)
27 | CAPLARAAWEAGNASASA [HC1566] | 0.967 (inactive) | 1.75 | 0.234 (inactive)
28 | CAKHNRPRRDAGNASASA [FS-602] | 12.5 (active) | 11.7 (active) | 9.21 (active)
29 | CAGSRRWGRYAGNASASA [FS-167] | -0.565 (inactive) | 1.19 | 2.01
30 | CAPEPREQRDAGNASASA [FS-1045] | -0.201 (inactive) | -0.175 (inactive) | -0.45 (inactive)
31 | CAPLARPRRDAGNASASA [FS-556] | 9.88 (active) | 7.62 (active) | 6.73 (active)
